Structures are written as SMILES. Compounds without any hit were thinned out: in the full panel of roughly 83,000, 20% have a hit.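 Step 1: grow cells in 96-well plates. Step 2: add test compound at a single concentration. Step 3: incubate 48 h. Step 4: record percent growth.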 Unmarked numbers belong to inactive results. The source made the active and inactive calls. The calls were made as follows: active = growth percent below 10; inactive = the rest.

Some test systems named below: HCT-15 colon; HT29 colon; SNB-75 CNS; SNB-19 CNS; U251 CNS; PC-3 prostate; SK-MEL-5 melanoma; UACC-62 melanoma; LOX IMVI melanoma; SK-MEL-28 melanoma.
Holding throughout (experiment): NCI-60 one-dose screen, 48 h (100 = growth as untreated, 0 = no growth, -100 = all killed)
What all share (settings): 10 µM unless noted

In the case of `NCCCn1c2c(c3cc(-c4ccn[nH]4)ccc3c1=O)C(=O)c1ccccc1-2`, the growth with HCT-15 colon is 31.2%; in the assay on HT29 colon it was 9.31% (active); with SNB-75 CNS it was 42.2%; in the assay with SNB-19 CNS, 55%; with U251 CNS it was 37.1%; with PC-3 prostate, 50%. Moreover, the growth in the assay on SK-MEL-5 melanoma is 58.4%; in the assay on UACC-62 melanoma it was 78%; in the assay with LOX IMVI melanoma, 47.1%; in the assay on SK-MEL-28 melanoma, 111%.

Regarding `Cc1c(Cl)cccc1NC(=O)c1sc2nc3c(cc2c1N)COCC3`, the growth was 19.6% in the assay with HCT-15 colon; 5.9% (active) in the assay on HT29 colon; 19.4% with SNB-75 CNS; 26.5% in the assay with SNB-19 CNS; 22.6% in the assay with U251 CNS; 30.3% in the assay with PC-3 prostate. Also, the growth was 23.9% with SK-MEL-5 melanoma, 31.1% in the assay on UACC-62 melanoma, 35.5% in the assay on LOX IMVI melanoma and 58.6% in the assay on SK-MEL-28 melanoma.

On to `C=C1C(=O)O[C@H]2[C@H]1CC/C(COC(=O)CCC(=O)OC/C1=C/CC[C@@]3(C)O[C@H]3[C@H]3OC(=O)C(=C)[C@@H]3CC1)=C\CC[C@@]1(C)O[C@@H]21`, for which the growth is 0.631% (active) in the assay with HCT-15 colon; 27.2% with HT29 colon; 76.5% in the assay with SNB-75 CNS; 94.3% with SNB-19 CNS; 72.9% in the assay on U251 CNS; 60% with PC-3 prostate. Besides, the growth was 61.4% in the assay on SK-MEL-5 melanoma, 13.2% in the assay on UACC-62 melanoma, 26.2% in the assay on LOX IMVI melanoma and 4.61% (active) in the assay on SK-MEL-28 melanoma.

Turning to `NS(=O)(=O)c1ccc(-n2nc(-c3ccccc3)ccc2=O)cc1`, the growth in the assay on HCT-15 colon is 108%; in the assay on HT29 colon, 112%; with SNB-75 CNS, 114%; in the assay with SNB-19 CNS, 101%; in the assay with U251 CNS it was 99.2%; in the assay on PC-3 prostate, 96.2%. Also, the growth in the assay on SK-MEL-5 melanoma was 109%; with UACC-62 melanoma it was 89.6%; in the assay with LOX IMVI melanoma, 104%; in the assay on SK-MEL-28 melanoma it was 104%.

Consider `COC(=O)/C=C/c1cc(OC(C)=O)c2c(c1)C(C(=O)OC)C(c1ccc(OC(C)=O)c(OC(C)=O)c1)O2` (stereo not given), for which the growth is 7.82% (active) in the assay on HCT-15 colon; 11% with HT29 colon; 46.3% in the assay with SNB-75 CNS; 23.1% in the assay on SNB-19 CNS; 7.2% (active) in the assay on U251 CNS; 12% with PC-3 prostate. Further, the growth in the assay on SK-MEL-5 melanoma was -19% (active); in the assay on UACC-62 melanoma, 32.6%; with LOX IMVI melanoma it was 14.1%; in the assay with SK-MEL-28 melanoma, 50.5%.

With `COc1cc(/C=C/C(=O)c2cccs2)ccc1OCc1ccc(Cl)nc1`, the growth was 62.5% in the assay with HCT-15 colon; 97.3% with HT29 colon; 119% in the assay with SNB-75 CNS; 66.6% with SNB-19 CNS; 35.3% with U251 CNS; 69% in the assay with PC-3 prostate. For the same compound, the growth in the assay with SK-MEL-5 melanoma was 87.2%; in the assay on UACC-62 melanoma, 71.3%; in the assay with LOX IMVI melanoma it was 27.2%; in the assay on SK-MEL-28 melanoma, 92%.

`C[C@H]1[C@H](C)CC[C@]2(C(=O)OCCCC[P+](c3ccccc3)(c3ccccc3)c3ccccc3)CC[C@]3(C)C(=CC[C@@H]4[C@@]5(C)CC[C@H](OC(=O)C(Cl)Cl)C(C)(C)[C@@H]5CC[C@]43C)[C@H]12`: the growth in the assay with HCT-15 colon is -68.8% (active); with HT29 colon, -55.5% (active); in the assay with SNB-75 CNS, -24.5% (active); in the assay with SNB-19 CNS, -56.1% (active); in the assay with U251 CNS it was -88.6% (active); in the assay with PC-3 prostate, -60.8% (active). The growth in the assay with SK-MEL-5 melanoma is -100% (active); with UACC-62 melanoma it was -67.8% (active); in the assay on LOX IMVI melanoma, -99.6% (active); in the assay with SK-MEL-28 melanoma, -77.4% (active).

On to `COC(=O)c1ccc(NC(=O)CSc2nc(-c3ccc(F)cc3)nc3ccccc23)cc1`, for which the growth with HCT-15 colon is 89.3%; in the assay on HT29 colon, 91.3%; in the assay on SNB-75 CNS, 79.4%; in the assay on SNB-19 CNS, 80.2%; in the assay on U251 CNS it was 63.1%; in the assay with PC-3 prostate, 75.6%. In addition, the growth in the assay with SK-MEL-5 melanoma was 74.3%; in the assay with UACC-62 melanoma it was 93.4%; in the assay on LOX IMVI melanoma, 64.8%; with SK-MEL-28 melanoma it was 94.7%.

For `NC(=N\N=C\c1ccccc1O)/C(N)=N/N=C/c1ccccc1O`, the growth was 66% with HCT-15 colon; 73.8% with HT29 colon; 84.4% in the assay on SNB-75 CNS; 84.4% with SNB-19 CNS; 82.7% in the assay on U251 CNS; 56.1% in the assay on PC-3 prostate. Besides, the growth with SK-MEL-5 melanoma was 84.6%; with UACC-62 melanoma, 68.9%; with LOX IMVI melanoma, 48.6%; with SK-MEL-28 melanoma it was 90.5%.

For `[2H]c1nc(Nc2ncc3cc(C(=O)N(C)C)n(C4CCCC4)c3n2)c([2H])c([2H])c1N1C([2H])([2H])C([2H])([2H])NC([2H])([2H])C1([2H])[2H]`, the growth in the assay with HCT-15 colon is 79.9%; in the assay on HT29 colon it was 27.6%; in the assay with SNB-75 CNS it was 69.7%; in the assay on SNB-19 CNS, 61.5%; in the assay with U251 CNS it was 56.1%; with PC-3 prostate it was 54.6%. In addition, the growth is 72.3% in the assay with SK-MEL-5 melanoma, 64.6% with UACC-62 melanoma, 40.2% in the assay with LOX IMVI melanoma and 84.2% in the assay with SK-MEL-28 melanoma.

As for `CCCn1cc(/C=N\N=C2\C(=O)Nc3ccc(C)cc32)c2ccccc21`, the growth in the assay on HCT-15 colon was 23%; in the assay with HT29 colon, 17.1%; in the assay on SNB-75 CNS it was 85.6%; with SNB-19 CNS, 63.3%; in the assay on U251 CNS, 40%; in the assay on PC-3 prostate it was 18%. The growth in the assay with SK-MEL-5 melanoma was 49.1%; in the assay with UACC-62 melanoma it was 40.4%; with LOX IMVI melanoma, 4.42% (active); in the assay on SK-MEL-28 melanoma, 59.4%.

Consider `Cc1cc(C)c2nc(Nc3nc(C)c(C)c(=O)[nH]3)nc(C)c2c1`, for which the growth in the assay on HCT-15 colon was 7.23% (active); in the assay with HT29 colon, 9.28% (active); with SNB-75 CNS it was 51.3%; in the assay with SNB-19 CNS, 22%; with U251 CNS, 16.7%; with PC-3 prostate it was 20.9%. The growth in the assay with SK-MEL-5 melanoma was 2.14% (active); in the assay on UACC-62 melanoma it was -37.7% (active); in the assay on LOX IMVI melanoma, 6.29% (active); in the assay with SK-MEL-28 melanoma it was 3.48% (active).

Turning to `COc1cc2nc3c(=O)n(CCN(C)C)cnn3c(=O)c2cc1OC`, the growth was 103% in the assay on HCT-15 colon; 101% in the assay on HT29 colon; 76.4% in the assay on SNB-75 CNS; 105% with SNB-19 CNS; 107% in the assay on U251 CNS; 102% with PC-3 prostate. The growth is 98.7% in the assay on SK-MEL-5 melanoma, 101% with UACC-62 melanoma, 97.9% in the assay with LOX IMVI melanoma and 102% in the assay with SK-MEL-28 melanoma.

The record behind these values is PubChem BioAssay (NCI).
